Bioassay records as filed in PubChem BioAssay.
V-ATPase pHluor – alters yeast V-ATPase proton transport. S. cerevisiae, pHLuorin cytosolic pH fluorescence. response, % at 10 µM. 350,000 tested, 0.37% active. AID 504577; in the data active = response mostly above about 7.3%, no sharp cut-off; inactive = mostly below about 5.4%; also: actives read high
tim23-1 inh – growth inhibitors of tim23-1 mutant yeast | S. cerevisiae tim23-1 growth, BacTiter-Glo luminescence, 24 h | 330,000 tested, 1.3% active | inhibition, % at 20 µM;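 active = growth inhibition of the mutant yeast at or above 50%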;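 also: temperature-sensitive mutant grown at 25 °C; plate controls were DMSO-treated mutant yeast for no effect and medium wells lacking yeast for full effect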
PfHsp90 yeast 2 – inhibits growth of yeast expressing Plasmodium falciparum Hsp90 | 310,000 tested, 0.32% active | S. cerevisiae expressing PfHsp90, BacTiter-Glo ATP, 48 h; yeast lacking PDR1 and PDR3 efflux regulators | inhibition, % at 9.4 µM;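 active = every replicate shows inhibition above about 80%, whatever the replicate mean, limit read from the data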;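 also: 0% = DMSO neutral controls and 100% = 20 µM radicicol positive controls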
tim10-1 inh – tim10-1 yeast growth inhibition; S. cerevisiae tim10-1 ts strain growth, BacTiter-Glo, 24 h; AID 463190; inhibition, % at 20 µM; 330,000 tested, 2.2% active;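 active = inhibition of at least 40%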;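 also: mutant grown at 25 °C; 0% = DMSO wells with yeast and 100% = wells holding no yeast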
TIM10 inh – TIM10 yeast growth inhibition; AID 463195; S. cerevisiae TIM10 strain growth, BacTiter-Glo luminescence, 24 h; 330,000 tested, 1.4% active; inhibition, % at 10 µM;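 active = inhibition of 40% or more at the single tested concentration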;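 also: wild-type TIM10 isogenic control strain grown at permissive 25 °C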
tim10-1 conf – confirmation of tim10-1 mutant yeast growth inhibitors | shares compounds with tim10-1 inh | S. cerevisiae tim10-1 ts strain growth, BacTiter-Glo, 24 h | inhibition, % at 20 µM | 7,400 tested, 56% active;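 active = inhibition of yeast growth at or above a set limit in either of two repeat tests at 20 µM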;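 also: tim10-1 mutant grown at permissive 25 °C to find synthetic lethal compounds; 0% = DMSO yeast wells and 100% = medium wells without yeast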
Active calls of the source: *; / = not tested or not shown. Shown are actives, neighbours in structure and some others; about 3.7% of the full set was active somewhere.

SMILES | V-ATPase pHluor | tim23-1 inh | PfHsp90 yeast 2 | tim10-1 inh | TIM10 inh | tim10-1 conf
OC(COc1ccc2cc(Br)ccc2c1)CN1CCN(c2ccccn2)CC1 (stereo unspecified) | 1 | 7 | -1 | 41* | 39 | -40
C=C(C)CNC(=S)N=Nc1c(O)[nH]c2ccc([N+](=O)[O-])cc12 | -1 | 27 | 17 | 42* | 20 | 19
COc1ccccc1N1CCN(C(=O)c2ccc(C(C)(C)C)cc2)CC1 | -2 | 43 | -19 | 50* | 34 | 26
COc1ccc(C(=O)CN(C(=O)c2ccc(Cl)cc2)N2C(=O)C3CCCCC3C2=O)cc1 (stereo unspecified) | -3 | 35 | / | 47* | 26 | 24
CC(C)CC(COCc1cccc(Cl)c1)N1CCN(C(=O)c2ccc(C(F)(F)F)cc2)CCC1=O (stereo unspecified) | 2 | 28 | -43 | 49* | 23 | 25
COc1ccc(-n2nc(C(=O)Nc3ccc(OC)c(OC)c3)c3c4ccccc4n(C)c3c2=O)cc1 | 0 | 5 | -85 | 41* | 17 | -1
CC(C)CN1CCN(CCCOC(=O)Nc2cccc3ccccc23)CC1C (stereo unspecified) | -3 | / | 7 | / | / | /
Fc1ccc(-c2csc3ncnc(Nc4ccc(N5CCOCC5)cc4)c23)cc1 | -5 | 38 | / | 43* | 15 | 37*
Cc1ccc(C)c(NC(=S)NNC(=O)c2csc3c2CCC(C)C3)c1 (stereo unspecified) | 1 | 23 | -9 | 44* | -13 | 34*
Cc1cccc(C)c1OCC(=O)N=Nc1c(O)[nH]c2ccc(Br)cc12 | -1 | 31 | -19 | 53* | 32 | 35*
Cc1ccc(C)c(N2CCN(C(=O)CCC(=O)Nc3nnc(C(F)(F)F)s3)CC2)c1 | 0 | 36 | 15 | 55* | 15 | 18
COc1ccc(CN(C(=O)c2cc(=O)c3ccccc3o2)C2CCS(=O)(=O)C2)cc1 (stereo unspecified) | -1 | 7 | 6 | 16 | -3 | /
COCc1[nH]nc2c1C(c1ccsc1)C(C#N)=C(N)O2 (stereo unspecified) | 0 | 15 | -6 | 22 | 13 | /
Nc1c(C(=O)Nc2ccccc2)c2nc3ccccc3nc2n1CCCN1CCOCC1 | -11 | -5 | 23 | 64* | 23 | 44*
COc1ccc(Cl)cc1NC(=O)CNc1ccccc1CN(C)C1CCCCC1 | 1 | 19 | -11 | 43* | 17 | 30*
CCC(c1nnnn1Cc1ccccc1)N1CCN(c2ccccc2)CC1 (stereo unspecified) | 3 | 13 | / | 41* | 1 | 24
Cc1cc2nc(-c3ccc[nH]c3=O)[nH]c2cc1C | 3 | 48 | 71 | 47* | 35 | 35*
CC1CCN(C(c2ccc(N(C)C)cc2)c2nnnn2Cc2ccc(F)cc2)CC1 (stereo unspecified) | -1 | 41 | 12 | 39 | 27 | /
Clc1ccc(Cn2ncc3c(N4CCCCC4)ncnc32)c(Cl)c1 | 2 | 47 | 7 | 43* | 22 | 27
CCN(CC)C(=O)c1sc2nc(-c3cccs3)cc(-c3ccc(Cl)cc3)c2c1N | -8 | 34 | -13 | 58* | 38 | 38*
CCOc1ccc(N2C(=O)C3ON(C)C(c4ccc([N+](=O)[O-])cc4)C3C2=O)cc1 (stereo unspecified) | 2 | -10 | -4 | -12 | -26 | /
CCN(CC)S(=O)(=O)c1ccc(N/N=C/c2ccc(O)cc2)nc1 | 0 | 20 | -44 | 42* | 25 | 34*
O=C1C=CN(C2OC(CO)C(O)C2O)C(=O)C1 (stereo unspecified) | -3 | / | / | / | / | /
Cc1ccc(OCC(O)Cn2c3ccccc3c3ccccc32)cc1 (stereo unspecified) | 0 | 33 | -36 | 34 | 20 | /
NC(=O)c1ccsc1NC(=O)COC(=O)Cc1ccccc1[N+](=O)[O-] | -2 | / | / | / | / | /
SMILES | V-ATPase pHluor | tim23-1 inh | PfHsp90 yeast 2 | tim10-1 inh | TIM10 inh | tim10-1 conf
CN1CCN(c2nc(-c3ccccc3)c3cc(Cl)ccc3n2)CC1 | -2 | 26 | -109 | 42* | 37 | 18
CC(=O)NC(c1ccco1)c1ccc2cccnc2c1O (stereo unspecified) | -2 | 17 | 4 | 30 | -11 | /
CCOCCCNC(=O)/C(C#N)=C/c1ccc(-c2ccc(S(=O)(=O)N3CCOCC3)cc2)o1 | -1 | 20 | 2 | 35 | 11 | /
COc1ccc(N2CCN(C(=O)NC34CC5CC(CC(C5)C3)C4)CC2)cc1 | -2 | 31 | -1 | 48* | 15 | 24
CCCc1cc(-c2n[nH]c(=S)n2C(C)c2ccccc2)cs1 (stereo unspecified) | -3 | 45 | -114 | 48* | 14 | 19
O=C(NCc1cccnc1)c1cccc(NS(=O)(=O)c2ccc(Br)cc2)c1 | -1 | 18 | 3 | 26 | 11 | /
Cc1nn(-c2ccccc2)c(N)c1N=Nc1ccccc1 | -2 | / | 0 | / | / | /
COCCC(=O)N1CCC(Oc2ccc(C(=O)NCc3cccc(C)n3)cc2)CC1 | -1 | -3 | 12 | 0 | -2 | /
CC(NC(=O)C1CCN(C(=O)Nc2ccccc2)CC1)c1ccccc1Cl (stereo unspecified) | 2 | 4 | -2 | -2 | 11 | /
COCCCNC(=S)N/N=C/c1ccc2c(c1)OCO2 | -1 | 35 | 5 | 41* | 24 | 14
CC(C)(C)c1nn(-c2ccccc2)c2[nH]c(=O)c(CNCc3ccc4c(c3)OCO4)cc12 | 5 | 33 | -27 | 44* | 28 | 32*
Cc1nn(C(C)(C)C)c(C)c1/C=N/OC(=O)Nc1ccc(Cl)cc1 | 2 | 43 | 8 | 42* | 26 | 30
O=C(NC(=S)NC1CCC(O)CC1)c1ccco1 (stereo unspecified) | -4 | 16 | -16 | 11 | 3 | /
CCn1ncc(/C=C/C(=O)c2ccccc2)c1C | 0 | 33 | 6 | 46* | 3 | 14
CCOC(=O)c1cc(C)n(-c2ccc(OC)c(OC)c2)c1C | 1 | 15 | 2 | 47* | 17 | 10
COc1cccc(-c2cc(C(=O)Nc3cc(OC)c(OC)c(OC)c3)no2)c1 | -4 | 45 | -10 | 51* | 25 | 42*
CCCSc1oc(-c2ccco2)nc1S(=O)(=O)c1ccc(C)cc1 | 6 | 27 | 7 | 22 | -29 | /
CCCCNC(=O)c1ccc(/C=C2\Oc3ccccc3N(C)C2=O)cc1 | 5 | -6 | 8 | 20 | 5 | /
Cc1cccc(NC(=O)CSc2nnc(Cc3ccccc3)o2)c1 | 1 | 3 | 6 | 3 | 16 | /
O=C(O)c1ccc(S(=O)(=O)N(Cc2ccccc2)C2CCCCC2)cc1 | 4 | 28 | 8 | 28 | 1 | /
Oc1ccccc1C(=S)N1CCN(c2cccc(Cl)c2)CC1 | 2 | 40 | 23 | 28 | 37 | /
C/C(CCC12CC3CC(CC(C3)C1)C2)=N\NC(N)=S | 0 | 45 | 10 | 58* | 4 | -11
CN1CCN(Cc2cc(COCc3ccccc3)c3cccnc3c2O)CC1 | -1 | 10 | 18 | 47* | 9 | 25
CCOc1ccccc1NC(=S)NCCc1ccccc1 | / | 7 | 31 | 42* | 27 | 18
CC(C)c1nc(NCc2ccccc2)c(C#N)c2c1CCCC2 | 4 | -1 | 22 | 19 | -6 | /
